Luc counter: Counterscreen for Luciferase (Kinase-Glo TM) Inhibition; hit rate 0.28% among 200,000; Kinase-Glo luciferase, ATP luminescence, 8 min; Potency, µM (titrated, usually from 38.3 µM), most hits filed as inhibitors; AID 1379, 2008; Luciferin 4-monooxygenase (Photuris pensylvanica), Q27757; note: nearly all actives have a fitted effect of over 60% in size
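Luminescence was the read-out, taken after 8-minute incubation at ambient temperature. Luciferase turned over luciferin with 10 uM ATP in imidazole pH 7.2 buffer containing KCl, MgCl2, Tween 20 and BSA.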
Rab9 promoter act: qHTS Assay for Rab9 Promoter Activators; hit rate 2.8% among 320,000; Huh7 Rab9 promoter-luciferase reporter, luminescence, 24 h; AID 485297, 2010; Potency, µM (titrated, usually from 9.22 µM), actives largely listed as activators; note: nearly all actives have a fitted effect of over 60% in size
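Using Huh7 cells stably transfected with Rab9 promoter–luciferase, compounds were incubated 24 h at 37 °C, 5% CO2; luciferase luminescence was read 10 min after reagent addition.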
SMN2 splice up: qHTS Assay for Enhancers of SMN2 Splice Variant Expression; HEK293 SMN2-luciferase splicing reporter, luminescence, 30-36 h; Potency, µM (top dose mostly 46.1 µM), usual class: activators; hit rate 2.8% among 210,000; note: nearly all actives have a fitted effect of over 55% in size
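qHTS luciferase splicing reporter: luminescence rises when SMN2 exon 7 is included in transfected HEK293 cells. Compound exposure lasted 30-36 h at 37C, with 4.5 mM final sodium butyrate as control, followed by a ONE-Glo read.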
FLuc modulator: qHTS profiling assay for firefly luciferase inhibitor/activator using purifed enzyme and Km concentrations of substrates (counterscreen for miR-21 project) | purified FLuc, Km substrates, luminescence inhibition | Potency, µM (doses to about 57.5 µM), usual class: inhibitors | hit rate 6.9% among 360,000; note: nearly all actives have a fitted effect of over 55% in size
Target sequence (P08659 whole entry, looked up): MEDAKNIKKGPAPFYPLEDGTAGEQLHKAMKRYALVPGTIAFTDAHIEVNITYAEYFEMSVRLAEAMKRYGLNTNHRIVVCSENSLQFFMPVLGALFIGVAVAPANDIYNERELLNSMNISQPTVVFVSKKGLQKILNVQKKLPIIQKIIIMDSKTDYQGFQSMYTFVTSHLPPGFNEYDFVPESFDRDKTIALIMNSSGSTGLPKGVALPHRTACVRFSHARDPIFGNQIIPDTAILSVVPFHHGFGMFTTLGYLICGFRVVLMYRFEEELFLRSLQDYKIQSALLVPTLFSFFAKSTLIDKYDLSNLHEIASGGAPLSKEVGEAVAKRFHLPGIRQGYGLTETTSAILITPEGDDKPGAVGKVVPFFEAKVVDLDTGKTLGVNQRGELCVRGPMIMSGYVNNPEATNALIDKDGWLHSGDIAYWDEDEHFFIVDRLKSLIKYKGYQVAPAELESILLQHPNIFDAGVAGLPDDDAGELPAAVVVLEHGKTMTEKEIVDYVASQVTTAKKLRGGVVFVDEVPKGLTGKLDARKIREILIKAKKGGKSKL
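Purified P. pyralis luciferase, 10 nM final, with Km-level 10 uM D-luciferin and 10 uM ATP in 50 mM Tris acetate pH 7.5, 10 mM Mg acetate, 0.01% Tween-20, 0.05% BSA; 6-point qHTS titration about 60 µM downward; luminescence read.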
ELG1 genotoxic: qHTS screen for small molecules that induce genotoxicity in human embryonic kidney (HEK293T) cells expressing luciferase-tagged ELG1; HEK293T ELG1-luciferase reporter, luminescence, 16 h; Potency, µM (titrated, usually from 46 µM), usual class: activators; hit rate 1.3% among 330,000; AID 504466, 2011; note: nearly all actives have a fitted effect of over 60% in size
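HEK293T cells expressing luciferase-tagged ELG1 were treated with compound or DMSO for 16 hr at 37°C. Luciferase activity was then read after 30 min with ONE-Glo at room temperature; rising signal flags genetic stress.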
NPC1 prom act: qHTS Assay for NPC1 Promoter Activators | hit rate 2.4% among 320,000 | Potency, µM (top dose mostly 9.22 µM), hits mostly activators | Huh7 NPC1 promoter luciferase reporter, 24 h; note: nearly all actives have a fitted effect of over 60% in size
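Luminescence read-out of NPC1 promoter-driven luciferase in stably transfected Huh7 cells; compounds delivered in DMSO and left 24 h at 37C, 5% CO2, qHTS titration format.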
Numbers stand for hits; [ ] = dose if it differs, or a comment. Only some compounds are listed: those with a hit (about 7.5% of all), similar ones and a draw of the others. Calls come from the whole dose curve; as a rule, active = well fitted curve in the direction sought with a large enough effect; inconclusive = small, poorly fitted or top-dose-only effect, or another doubt; inactive = no such curve, though single readings can be large; an effect the other way counts as inactive or inconclusive.

`CC(C)(C)C(=O)/C=c1\[nH]c(=O)/c(=C\c2ccc(F)cc2)s1` gave Luc counter inactive, Rab9 promoter act inactive, SMN2 splice up inactive, FLuc modulator 23.9µM, ELG1 genotoxic inactive and NPC1 prom act inactive.
`Cc1ccc(N2C(=O)c3ccc(C(=O)N4CCN(Cc5ccccc5)CC4)cc3C2=O)cc1` gave Rab9 promoter act inactive, FLuc modulator inactive, ELG1 genotoxic inactive and NPC1 prom act inactive.
O=C(Cc1cccc2ccccc12)NCCc1ccccc1 was read as Rab9 promoter act inactive, FLuc modulator inactive, ELG1 genotoxic inactive and NPC1 prom act inactive.
COc1ccc(/C=N/NC(=O)CN2CCCC2)cc1 was read as Rab9 promoter act inactive, FLuc modulator inactive, ELG1 genotoxic inactive and NPC1 prom act inactive.
CCCc1cc(C(=O)N/N=C/c2cccn2C)cs1 was read as Rab9 promoter act inconclusive, FLuc modulator 17µM, ELG1 genotoxic 18µM and NPC1 prom act inconclusive.
`COc1cccc(/C=N/NC(=O)c2cc3c(OC)cccc3[nH]2)c1OC` gave Luc counter inactive, Rab9 promoter act inactive, SMN2 splice up inactive, FLuc modulator 21µM, ELG1 genotoxic inactive and NPC1 prom act inactive.
For COCCN(CC(=O)Nc1cccc(C)c1C)C(=O)c1oc2c(Cl)cccc2c1C the results were Rab9 promoter act inactive, FLuc modulator inactive, ELG1 genotoxic inactive and NPC1 prom act inactive.
CCCCCN(C(=O)NC(=O)Nc1nncs1)S(C)(=O)=O was read as Luc counter inactive, Rab9 promoter act inactive, SMN2 splice up inactive, FLuc modulator inactive, ELG1 genotoxic inactive and NPC1 prom act inactive.
Screening O=C1NCCN/C1=C\C(=O)c1ccccc1 returned Luc counter inactive, Rab9 promoter act inconclusive, SMN2 splice up inactive, FLuc modulator inactive, ELG1 genotoxic inconclusive and NPC1 prom act inactive.
For CC(=O)N1c2ccc(S(=O)(=O)N3CCCCC3)cc2CC1C(=O)NCc1ccccc1C (stereo unspecified) the results were Rab9 promoter act inactive, FLuc modulator inactive, ELG1 genotoxic inactive and NPC1 prom act inactive.
OCCOCCNc1ncnc2c1cnn2-c1ccc(Cl)cc1 was read as Luc counter inactive, Rab9 promoter act 0.89µM, SMN2 splice up inactive, FLuc modulator 9.5µM, ELG1 genotoxic inactive and NPC1 prom act 1.1µM.
For c1ccc(-n2ncc3c(NCc4ccccn4)ncnc32)cc1 the results were Luc counter inactive, Rab9 promoter act inactive, SMN2 splice up inactive, FLuc modulator inconclusive, ELG1 genotoxic inconclusive and NPC1 prom act inactive.
Screening CC(C)(C)c1ccc(-c2cc(-c3ccccc3O)[nH]n2)cc1 returned Rab9 promoter act 0.28µM, FLuc modulator 0.76µM, ELG1 genotoxic 0.58µM and NPC1 prom act 0.32µM.
O=C(CCc1nnc(CCCCc2ccccc2)o1)NCCN1CCOC1=O was read as Luc counter inactive, Rab9 promoter act inactive, FLuc modulator 17µM, ELG1 genotoxic inactive and NPC1 prom act inactive.
CC1=CN2C(=N)/C(=C/c3ccc(Sc4ccc(Cl)cc4)o3)C(=O)N=C2S1 was read as Luc counter inactive, Rab9 promoter act inactive, SMN2 splice up inactive, FLuc modulator inactive, ELG1 genotoxic inactive and NPC1 prom act inactive.
`Cc1nn(-c2ccc(N3CCCCC3)nn2)c(C)c1CCC(=O)Nc1ccc(F)cc1` gave Rab9 promoter act inconclusive, FLuc modulator 13.5µM, ELG1 genotoxic inactive and NPC1 prom act inconclusive.
Screening NC(=O)Cn1c(=O)n(CCCCCC(=O)NCc2ccccc2)c(=O)c2sccc21 returned SMN2 splice up inactive and FLuc modulator inactive.
`COc1ccc(-c2ccc(SCC(=O)NC3CCCCC3)nn2)cc1OC` gave Rab9 promoter act inconclusive, FLuc modulator 5.36µM, ELG1 genotoxic inactive and NPC1 prom act inactive.
`Cc1cc(C)n(C(N)=NC(=O)c2ccc([N+](=O)[O-])cc2)n1` gave Rab9 promoter act 2.51µM, FLuc modulator inconclusive, ELG1 genotoxic inconclusive and NPC1 prom act 2.82µM.
Screening COc1ccc(OCc2cc(C(=O)O)c(C)o2)cc1 returned Rab9 promoter act inconclusive, FLuc modulator 2.1µM, ELG1 genotoxic inactive and NPC1 prom act inconclusive.
`Cc1ccc(CS/C(Nc2ccccc2C)=C(\C#N)C(N)=O)c(C)c1` gave Luc counter inactive, Rab9 promoter act inactive, SMN2 splice up inactive, FLuc modulator inactive, ELG1 genotoxic inactive and NPC1 prom act inactive.
For COc1ccc(Cl)cc1NCc1nnc2n1CCCCC2 the results were FLuc modulator inactive.
COc1cc(C(=O)NNC(=O)c2ccc3c(c2)OCCO3)cc(OC)c1OC was read as ELG1 genotoxic inactive.
`CCC(C)NC(=O)c1ccc2c(=O)n3c(nc2c1)CCCCC3` (stereo unspecified) gave SMN2 splice up inactive and FLuc modulator inactive.
For COc1ccc(/C=C(/NC(=O)c2ccccc2)C(=O)N2CCOCC2)cc1OC the results were Rab9 promoter act inactive, FLuc modulator inactive, ELG1 genotoxic inactive and NPC1 prom act inactive.
`Cc1ccc(-n2ncc(C(=O)NCCc3ccsc3)c2C2CCN(C(=O)OC(C)(C)C)CC2)c(C)c1` gave FLuc modulator inactive.
`Cc1nn(-c2ccccc2)c(Cl)c1/C=N/NC(=O)c1ccnn1C` gave Rab9 promoter act 2.82µM, FLuc modulator 2.69µM, ELG1 genotoxic 14.6µM and NPC1 prom act 1.41µM.
Cc1ccc(NC(=O)/C(C#N)=C\c2ccc(Cl)cc2Cl)cc1C was read as SMN2 splice up inactive and FLuc modulator inactive.
For COc1ccc(N=Nc2nc3cc(Br)c(Br)cc3n2C)c(OC)c1 the results were Luc counter inactive, Rab9 promoter act inactive, SMN2 splice up inactive, FLuc modulator 5.36µM, ELG1 genotoxic inactive and NPC1 prom act inactive.
Screening O=C(CSc1ccccn1)N1CCNC1=O returned ELG1 genotoxic inactive.
CC(C)Oc1cccc(C(=O)NC2=NCCS2)c1 was read as Luc counter inactive, Rab9 promoter act 4µM, SMN2 splice up 5µM, FLuc modulator 19µM, ELG1 genotoxic inactive and NPC1 prom act 3.2µM.
Screening Nc1ccc(Cc2nc3c(ccc4ccccc43)[nH]2)cc1 returned Luc counter inactive, Rab9 promoter act 4µM, SMN2 splice up inactive, FLuc modulator 13µM, ELG1 genotoxic inconclusive and NPC1 prom act 4µM.
Screening CCOC(=O)c1c(-c2ccc(C)cc2)csc1NC(=O)c1ccc(C(C)(C)C)cc1 returned SMN2 splice up inactive and FLuc modulator inactive.
O=C(Nc1cccc(N2CCCC2)c1)c1cccs1 was read as Luc counter inactive, Rab9 promoter act inactive, SMN2 splice up inactive, FLuc modulator 17µM, ELG1 genotoxic inactive and NPC1 prom act inactive.

Assay outcomes: PubChem, National Center for Advancing Translational Sciences (NCATS)
